The source of these data is PubChem BioAssay AID488854 (National Center for Advancing Translational Sciences (NCATS), 2010).

Inconclusive results are not listed. Values without a mark were called inactive. The source made the active and inactive calls. Calls come from the whole dose curve; as a rule, active = well fitted activation curve with a large enough effect; inconclusive = small, poorly fitted or top-dose-only effect; inactive = no such curve, though single readings can be large or run the other way.

The target in the assay is Lysosomal acid glucosylceramidase (Homo sapiens) (UniProt P04062). Nature of the assay: qHTS Assay for Inhibitors and Activators of N370S glucocerebrosidase as a Potential Chaperone Treatment of Gaucher Disease: Confirmation for Probe SAR. Particulars: N370S GC spleen homogenate, 4MU-glucoside fluorescence; series mostly up to 57.5 µM; activity change, positive = activation: at the top concentration. An excerpt: NIH Chemical Genomics Center [NCGC] NIH Molecular Libraries Probe Production Centers Network [MLPCN] MLPCN Grant: MH086442-01 Assay Submitter (PI): Wei Zheng Glucocerebrosidase (GC) catalyzes the hydrolysis of beta-glucocerebroside to glucose and ceramide in lysosomes. Mutations in the glucocerebrosidase gene result in Gaucher disease, an autosomal recessive lysosomal storage disorder. Many of the mutations encountered in patients with Gaucher disease are missense alterations that may cause misfolding, decreased stability and/or mistrafficking of this lysosomal protein. […] These inhibitors include iminosugar analogs and three non-iminosugar inhibitors identified from a previous HTS of 62,000 compounds with the wild type recombinant enzyme. However, the enhancement of enzyme activity by the chaperone action of an enzyme inhibitor must be balanced against the direct inhibition of the enzyme. An enzyme activator could also function as a chaperone by binding to the enzyme and helping to correct its misfolding and mistrafficking. While activators for GC have not yet been identified, they may have better therapeutic potential than inhibitors. Therefore the discovery and development of chemical activators may provide a new strategy for the chaperone therapy. We have optimized a new assay using N370S mutant GC derived from the spleen of a Gaucher patient. […] In addition, the MLPCN compound library has expanded, which increases the chance of finding new and better probes.
Sequence of Lysosomal acid glucosylceramidase (Homo sapiens) (P04062 whole entry N409S): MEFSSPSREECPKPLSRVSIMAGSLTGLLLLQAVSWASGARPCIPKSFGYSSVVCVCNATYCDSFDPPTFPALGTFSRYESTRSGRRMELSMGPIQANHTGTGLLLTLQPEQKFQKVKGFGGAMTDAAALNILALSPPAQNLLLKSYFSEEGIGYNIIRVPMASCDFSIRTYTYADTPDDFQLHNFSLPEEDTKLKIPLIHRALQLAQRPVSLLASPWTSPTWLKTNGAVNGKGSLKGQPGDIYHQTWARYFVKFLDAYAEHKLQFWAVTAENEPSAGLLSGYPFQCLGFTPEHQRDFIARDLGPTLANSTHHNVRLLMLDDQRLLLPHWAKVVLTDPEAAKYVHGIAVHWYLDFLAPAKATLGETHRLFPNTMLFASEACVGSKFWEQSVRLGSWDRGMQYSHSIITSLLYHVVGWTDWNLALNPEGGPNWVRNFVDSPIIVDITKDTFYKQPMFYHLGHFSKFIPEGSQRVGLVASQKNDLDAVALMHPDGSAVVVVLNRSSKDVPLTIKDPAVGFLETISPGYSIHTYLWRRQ
NCGC Assay Protocol Summary: This is a fluorogenic enzyme assay with 4-methylumbelliferyl-beta-D-glucopyranoside as the substrate and N370S glucocerebrosidase from human spleen homogenate as the enzyme preparation. Upon the hydrolysis of this fluorogenic substrate, the resulting product, […] which can be detected by a standard fluorescence plate reader. Data were normalized to the controls for basal activity (without enzyme) and 100% activity (with enzyme). The AC50 values were determined from concentration-response data modeled with the standard Hill equation. Assay buffer: 50 mM citric acid (titrated with potassium phosphate to pH 5.0), 100 mM potassium chloride, 10 mM sodium chloride, 1 mM magnesium chloride, 0.01% Tween-20. 1536-well assay protocol: (1) Add 2 ul/well of spleen homogenate (27 ug final) (2) Add 23 nL compounds in DMSO solution. The final titration was 0.5 nM to 58 uM. (3) Add 2 ul of substrate (1 mM final) (4) Incubate at 37C for 40 min. (5) Add 2 ul stop solution (1M NaOH and 1M Glycine mixture, pH 10) (6) Detect the assay plate in a ViewLux plate reader (PerkinElmer) with Ex=365 nm and Em=440nm. Keywords: Glucocerebrosidase, beta-glucosidase, Gaucher Disease, pharmacological chaperone, chaperone therapy, high throughput screening, glucocerebrosidase inhibitor, MLSMR, MLSCN, NIH Roadmap, qHTS and NCGC
(In general: In qHTS, concentration-response curves come from the screen itself.)
Regarding `CCc1ccc(NC(=O)c2cnn3c(C)cc(-c4ccccc4)nc23)cc1`, the Potency is 13 µM (active).
For the compound `Cc1cc(C)n2ncc(C(=O)NC(C)C)c2n1`, the “activity change, positive = activation” value is 28.6%.
Take `Cc1cc(C)n2ncc(C(=O)Nc3ccccc3Sc3ccccc3)c2n1`: the Potency is 18.3 µM (active).
Same read-out and setting: in the case of `Cc1cc(C)n2ncc(C(=O)Nc3ccccc3C)c2n1` it was 16.3 µM (active).
Regarding `CCCCN(CCCNC(=S)NCCCc1cnc[nH]1)c1ccc(Br)cn1`, the “activity change, positive = activation” value is -105%.
Turning to `CCc1ccc(NC(=O)c2cnn3c(C)cc(C)nc23)cc1`, the Potency was 4.11 µM (active).
Regarding `Cc1cc(C)n2ncc(C(=O)Nc3ccc4c(c3)OCO4)c2n1`, the Potency is 6.51 µM (active).
